Composite z-score and z-score data for 9 molecules are collected here from PubChem BioAssay.

The source made the active and inactive calls.

A short description of experiment [1]: small molecules captured by biotinylated probe aFSTL3 – biochemical, small-molecule microarray, fluorescence 635/667, stem cell growth factor project, primary screen (AID 1064).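 Further: measures binding of the biotinylated anti-FSTL3 antibody to printed compounds.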 As to conditions: higher = more signal.
A short description of experiment [2]: binders from COS7 lysate, DM2A8 probe, primary screen, torsin A project, cell lysate, small-molecule microarray, fluorescence 635/667 (AID 1065). Particulars: higher = more signal, COS7 lysate expressing mutant human TOR1A.
A short description of experiment [3]: small molecules captured by biotinylated probe aFGF2 – biochemical, small-molecule microarray, fluorescence 635/667, stem cell growth factor project, primary screen (AID 1067).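 Further: measures binding of biotinylated aFGF2 protein to printed compounds on slides; z-score merges feature fluorescence and signal-to-noise across triplicate slides.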 As to conditions: higher = more signal.
Experiment [4] is described as follows: small molecules captured by biotinylated probe aFGF10 – biochemical, small-molecule microarray, fluorescence 635/667, stem cell growth factor project, primary screen (AID 1071).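 Further: score merges 667 nm spot intensity and signal to noise from triplicate slides.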 Particulars: higher = more signal.
Experiment [5] has as its target Neurogenic locus notch homolog protein 2 (Homo sapiens) (UniProt Q04721). Kind of experiment: small molecules binding Notch2 protein – biochemical, small-molecule microarray, 635 nm fluorescence, stem cell growth factors, primary screen (AID 1073). Particulars: higher = more signal.
For experiment [6], the target named is Pro-neuregulin-1, membrane-bound isoform (Homo sapiens) (UniProt Q02297). Kind of experiment: small molecules binding neuregulin-1 protein – biochemical, small-molecule microarray, fluorescence 635/667, psychiatric disease protein project, primary screen (AID 1075).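 Further: score combines 667 nm spot fluorescence with signal to noise.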 Particulars: NRG1 binding, 635 nm fluorescence, higher = more signal.
Pro-neuregulin-1, membrane-bound isoform (Homo sapiens), sequence (Q02297 whole entry, looked up, the tested form may be a part, canonical isoform): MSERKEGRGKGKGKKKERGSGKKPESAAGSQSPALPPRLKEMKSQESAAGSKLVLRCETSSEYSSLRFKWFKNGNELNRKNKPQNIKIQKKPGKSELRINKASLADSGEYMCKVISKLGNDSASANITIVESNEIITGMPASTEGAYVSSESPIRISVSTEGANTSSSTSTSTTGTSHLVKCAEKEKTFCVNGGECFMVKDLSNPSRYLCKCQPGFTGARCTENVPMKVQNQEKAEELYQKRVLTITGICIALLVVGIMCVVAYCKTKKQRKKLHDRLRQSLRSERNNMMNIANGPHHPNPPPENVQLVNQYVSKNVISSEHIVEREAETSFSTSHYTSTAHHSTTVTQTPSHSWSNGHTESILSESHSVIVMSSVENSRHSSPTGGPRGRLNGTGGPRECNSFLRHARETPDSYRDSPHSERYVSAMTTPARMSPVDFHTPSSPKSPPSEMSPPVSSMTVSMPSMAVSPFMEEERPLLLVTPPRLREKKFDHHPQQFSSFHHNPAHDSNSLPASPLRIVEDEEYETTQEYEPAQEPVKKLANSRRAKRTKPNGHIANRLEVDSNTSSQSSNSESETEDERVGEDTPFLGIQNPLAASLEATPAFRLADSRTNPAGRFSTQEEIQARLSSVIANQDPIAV
For experiment [7], the system named is Neuregulin-1 EGF-like domain. Kind of experiment: small molecules binding NRG1 EGF domain – biochemical, small-molecule microarray, 635 nm fluorescence, primary screen (AID 1081).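 Further: binding of the protein to compounds printed on small-molecule microarray slides.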 As to conditions: higher = more signal.
Experiment [8] is described as follows: FRG1 expression reporter modulators in myotubes – cell-based, C2C12 myotubes, firefly/Renilla luciferase, luminescence, FRG1 inhibition for FSHD, primary screen (AID 1084). Particulars: FRG1 promoter luciferase, higher = more signal, called active from +8 up or from −8 down.
Experiment [9] can be described thus: small molecules captured by biotinylated probe aFST – biochemical, small-molecule microarray, fluorescence 635/667, stem cell growth factor project, primary screen (AID 1086).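 Further: score merges 667 nm fluorescence with signal-to-noise of each printed compound spot.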 As to conditions: higher = more signal.
Experiment [10] in a line: binders of probe aHhip on microarray, primary screen, stem cell growth factor project, biochemical, small-molecule microarray, fluorescence 635/667 (AID 1087).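 Further: score merges spot fluorescence at 667nm with spot signal to noise ratio.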 Particulars: higher = more signal.
Experiment [11] has as its system PRMT1 (protein arginine N-methyltransferase 1). Kind of experiment: small molecules binding arginine methyltransferase PRMT1 – biochemical, small-molecule microarray, 635 nm fluorescence, primary screen (AID 1088).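 Further: binding of Prmt1 protein to compounds spotted on small-molecule microarray slides.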 As to conditions: higher = more signal.
A short description of experiment [12]: growth effects on S. cerevisiae YJM789 – YJM789 clinical isolate, OD600, 24 h, basal, primary screen (AID 1089).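 Further: growth of clinical yeast isolate S. cerevisiae YJM 789 seeded 1000 cells per well; test concentration not given here.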 Particulars: higher = more signal, called active from +8 up or from −8 down.
Experiment [13] in a line: S. pombe growth modifiers, basal conditions – strain 972, OD600, 24 h, no modulator, primary screen (AID 1090).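 Further: basal condition with compound alone and no growth modifier present; test concentration not given here.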 Particulars: S. pombe 972 growth, higher = more signal, called active from +8 up or from −8 down.
Experiment [14] is described as follows: budding yeast growth modifiers under rapamycin – strain BY4716, OD600, 96 h, primary screen (AID 1091). Further: test concentration not given here. As to conditions: S. cerevisiae BY4716 + rapamycin, higher = more signal, called active from +8 up or from −8 down.
Experiment [15] addresses Torsin-1A-interacting protein 2 (Homo sapiens) (UniProt Q8NFQ8). Kind of experiment: small molecules binding lysate-expressed LULL1 – cell lysate, human LULL1 lysate, 635/667 nm fluorescence, primary screen (AID 1092).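 Further: probe is lysate of COS7 cells overexpressing human LULL1; score merges per-feature 667 nm fluorescence with signal-to-noise.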 Particulars: small-molecule microarray, hLULL1 lysate binding, 635 nm fluorescence; higher = more signal.
A short description of experiment [16]: optical density change of DRC41 E. coli – strain DRC41, OD650, 24 h, E. coli filamentation project, primary screen (AID 1093).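 Further: MC1000 strain lacking acrAB efflux and sulA so SOS filamentation is blocked; test concentration not given here.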 As to conditions: E. coli DRC41 growth, higher = more signal, called active from +8 up or from −8 down.
Experiment [17] is described as follows: probe aLefty2 binding to arrayed compounds – biochemical, biotinylated probe, 635/667 nm fluorescence, primary screen (AID 1094).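 Further: score merges spot fluorescence near 667 nm with spot signal-to-noise ratio.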 As to conditions: small-molecule microarray, higher = more signal.
The test system of experiment [18] is Noggin (protein binding on small-molecule microarray). As to the kind of experiment: small molecules binding Noggin protein – biochemical, 635/667 nm fluorescence, primary screen (AID 1095).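 Further: score merges 667 nm feature fluorescence with signal to noise over triplicate slides.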 As to conditions: 635 nm fluorescence, higher = more signal.
Experiment [19] addresses Neurogenic locus notch homolog protein 3 (Homo sapiens) (UniProt Q9UM47). Kind of experiment: small molecules binding NOTCH3 protein – biochemical, 635/667 nm fluorescence, primary screen (AID 1096). Particulars: small-molecule microarray, 635 nm fluorescence, higher = more signal.
The nature of experiment [20]: probe aEGFR binding to arrayed compounds – biochemical, biotinylated probe, 635/667 nm fluorescence, primary screen (AID 1097).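 Further: probe is a biotinylated anti-EGFR antibody binding compounds printed on slides; score combines fluorescence near 667 nm and signal to noise of each spot.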 As to conditions: small-molecule microarray, higher = more signal.

Torsin-1A-interacting protein 2 (Homo sapiens), sequence (Q8NFQ8 whole entry, looked up): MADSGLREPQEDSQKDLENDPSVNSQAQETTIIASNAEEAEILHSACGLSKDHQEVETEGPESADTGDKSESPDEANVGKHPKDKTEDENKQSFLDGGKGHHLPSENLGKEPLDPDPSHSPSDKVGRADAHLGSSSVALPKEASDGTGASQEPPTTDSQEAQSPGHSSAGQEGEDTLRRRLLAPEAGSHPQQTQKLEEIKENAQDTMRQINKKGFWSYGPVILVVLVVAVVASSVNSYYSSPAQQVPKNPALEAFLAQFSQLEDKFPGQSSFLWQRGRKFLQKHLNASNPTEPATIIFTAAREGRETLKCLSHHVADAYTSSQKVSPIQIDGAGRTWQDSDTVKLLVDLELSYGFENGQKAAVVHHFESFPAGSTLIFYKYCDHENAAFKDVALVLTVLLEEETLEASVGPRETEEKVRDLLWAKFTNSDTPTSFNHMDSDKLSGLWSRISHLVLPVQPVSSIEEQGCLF
Neurogenic locus notch homolog protein 3 (Homo sapiens), sequence (Q9UM47 whole entry, looked up): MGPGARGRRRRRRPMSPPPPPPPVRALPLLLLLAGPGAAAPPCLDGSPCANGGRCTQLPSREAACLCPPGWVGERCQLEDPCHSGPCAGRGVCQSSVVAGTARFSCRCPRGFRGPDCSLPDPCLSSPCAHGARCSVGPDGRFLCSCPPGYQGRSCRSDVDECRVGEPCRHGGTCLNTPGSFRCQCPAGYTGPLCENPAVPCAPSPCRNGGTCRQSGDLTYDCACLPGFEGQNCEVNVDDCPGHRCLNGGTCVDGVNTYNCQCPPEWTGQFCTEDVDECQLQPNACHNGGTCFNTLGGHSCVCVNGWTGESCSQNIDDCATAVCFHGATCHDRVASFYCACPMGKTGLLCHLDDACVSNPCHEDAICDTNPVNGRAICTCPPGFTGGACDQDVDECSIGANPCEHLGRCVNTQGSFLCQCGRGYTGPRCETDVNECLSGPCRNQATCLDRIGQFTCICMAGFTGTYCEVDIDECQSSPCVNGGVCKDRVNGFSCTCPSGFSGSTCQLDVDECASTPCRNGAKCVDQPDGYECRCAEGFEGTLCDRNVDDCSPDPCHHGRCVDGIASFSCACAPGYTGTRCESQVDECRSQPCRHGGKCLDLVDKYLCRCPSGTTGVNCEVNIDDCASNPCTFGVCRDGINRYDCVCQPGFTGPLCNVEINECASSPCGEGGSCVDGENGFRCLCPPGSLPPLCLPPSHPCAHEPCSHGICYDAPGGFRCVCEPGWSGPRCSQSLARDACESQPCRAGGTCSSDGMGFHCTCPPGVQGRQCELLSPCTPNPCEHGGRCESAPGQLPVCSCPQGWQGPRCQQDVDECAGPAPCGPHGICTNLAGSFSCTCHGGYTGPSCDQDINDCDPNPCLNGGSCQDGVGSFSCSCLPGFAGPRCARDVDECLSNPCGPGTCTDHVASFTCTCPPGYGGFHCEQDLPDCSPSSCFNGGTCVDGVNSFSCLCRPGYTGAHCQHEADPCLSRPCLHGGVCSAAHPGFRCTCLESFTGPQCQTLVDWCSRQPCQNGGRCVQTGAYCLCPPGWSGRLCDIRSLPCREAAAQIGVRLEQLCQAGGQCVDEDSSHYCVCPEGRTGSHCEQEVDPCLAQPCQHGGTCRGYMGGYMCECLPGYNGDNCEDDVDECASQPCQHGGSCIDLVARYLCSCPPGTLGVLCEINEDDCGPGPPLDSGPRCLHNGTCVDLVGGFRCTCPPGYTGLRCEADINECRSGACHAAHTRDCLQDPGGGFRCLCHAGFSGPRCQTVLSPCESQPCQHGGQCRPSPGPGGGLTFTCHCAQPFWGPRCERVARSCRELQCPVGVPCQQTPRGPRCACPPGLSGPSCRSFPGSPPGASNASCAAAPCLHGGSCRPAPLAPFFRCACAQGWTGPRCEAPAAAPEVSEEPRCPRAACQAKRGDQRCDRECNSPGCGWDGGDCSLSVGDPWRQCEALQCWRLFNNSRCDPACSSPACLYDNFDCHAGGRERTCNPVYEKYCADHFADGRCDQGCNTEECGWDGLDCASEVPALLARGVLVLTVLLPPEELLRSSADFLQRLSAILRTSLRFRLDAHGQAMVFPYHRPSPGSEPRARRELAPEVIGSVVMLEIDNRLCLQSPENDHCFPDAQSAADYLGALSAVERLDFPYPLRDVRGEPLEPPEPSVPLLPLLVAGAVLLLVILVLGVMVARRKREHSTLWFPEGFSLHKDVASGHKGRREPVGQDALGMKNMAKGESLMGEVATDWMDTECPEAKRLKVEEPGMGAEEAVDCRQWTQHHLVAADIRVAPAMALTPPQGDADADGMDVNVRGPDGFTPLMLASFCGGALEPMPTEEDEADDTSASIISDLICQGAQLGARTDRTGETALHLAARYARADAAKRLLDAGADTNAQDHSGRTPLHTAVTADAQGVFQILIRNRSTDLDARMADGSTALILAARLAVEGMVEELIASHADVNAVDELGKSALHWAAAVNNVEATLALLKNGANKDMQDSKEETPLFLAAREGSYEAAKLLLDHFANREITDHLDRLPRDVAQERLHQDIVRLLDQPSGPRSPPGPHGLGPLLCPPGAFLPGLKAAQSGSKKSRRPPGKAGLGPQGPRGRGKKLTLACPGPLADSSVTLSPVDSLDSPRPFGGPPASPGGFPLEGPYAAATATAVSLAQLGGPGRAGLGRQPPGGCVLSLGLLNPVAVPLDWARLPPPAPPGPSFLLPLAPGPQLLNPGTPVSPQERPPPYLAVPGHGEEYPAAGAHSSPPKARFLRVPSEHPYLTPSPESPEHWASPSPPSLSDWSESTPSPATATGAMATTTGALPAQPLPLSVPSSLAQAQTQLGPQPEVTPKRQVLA

As for `O=C1C[C@@](C(=O)NCCN2CCOCC2)(c2ccc([N+](=O)[O-])cc2)[C@@H](c2ccc(CO)cc2)N1C1CCCCC1`, the composite z-score in [1] was 0.224; in [2] it was 0.657; in [3], 0.11; in experiment [4] it was 0.26; in experiment [5], 0.576; in experiment [6] it was 0.548. The composite z-score in experiment [7] turned out to be 1.25; in [9] it was 0.133; in experiment [10], 0.0053; in [11], 1.55; in experiment [15] it was 3.07; in experiment [17] it was 0.138. In addition, the figures for the composite z-score in experiment [18], in [19] and in experiment [20] were 0.515, 1.12 and 0.23, respectively. For the same molecule, the z-score in experiment [8] was 0.292 (inactive); in [12] it was 0.406 (inactive); in experiment [13], -0.824 (inactive); in experiment [14], -0.468 (inactive); in experiment [16], 1.48 (inactive).
Take `[N-]=[N+]=NCc1ccccc1C[C@]1(C(=O)N2CCCCC2)N=C(c2ccc(OCCCO)cc2)O[C@H]1c1ccccc1CN=[N+]=[N-]`: the composite z-score in [1] was -0.0017; in experiment [2], 0.759; in experiment [3], 0.0342; in experiment [4] it was 0.765; in experiment [5], 0.776; in experiment [6], 1.63. Besides, the composite z-score in experiment [7] was 1.19; in [9] it was 1.29; in [10], 0.142; in experiment [11] it was 1.55; in experiment [15], 3.35; in experiment [17] it was -0.0041. Besides, the composite z-score in experiment [18] was 0.686; in [19], 1.14; in experiment [20], -0.0703. In addition, the z-score in experiment [8] is -1.62 (inactive); in experiment [12] it was 0.551 (inactive); in experiment [13] it was 0.118 (inactive); in [14] it was 8.36 (active); in experiment [16], -0.004 (inactive).
With `C=C[C@H](OC)[C@@H](OC(=O)Nc1ccc(SC)cc1)c1ccc(OC)c(O)c1`, the composite z-score in [1] was 0.687; in [2], -0.368; in experiment [3] it was -0.141; in experiment [4] it was -0.748; in [5], -0.708; in [6] it was -0.231. Besides, the composite z-score in experiment [7] is 0.164; in [9], -0.595; in experiment [10] it was -0.0994; in experiment [11], 0.0672; in experiment [15], -0.023; in experiment [17], -0.0986. Moreover, the values for the composite z-score in experiment [18], in [19] and in experiment [20] were -0.878, -0.321 and -0.338, respectively. The z-score in [8] is 1.2 (inactive); in experiment [12] it was -0.55 (inactive); in [13] it was -0.965 (inactive); in [14] it was -0.44 (inactive); in experiment [16], 2.04 (inactive).
Turning to `CCC#CCN(Cc1ccccc1Br)[C@H](/C=C/c1ccccc1)[C@@H](O)Cc1ccccc1`, the composite z-score in [1] is 1.78; in experiment [2], -0.387; in [3], -0.176; in [4] it was -0.61; in experiment [5] it was -1.52; in [6] it was -0.0939. In addition, the composite z-score is -0.11 in experiment [7]; -0.465 in [9]; -0.271 in [10]; -0.394 in experiment [11]; 1.22 in experiment [15]; 0.136 in [17]. Moreover, the results for the composite z-score in [18], in experiment [19] and in experiment [20] were -1.78, -1.11 and -0.458, respectively. Also, the z-score in [8] is -0.227 (inactive); in experiment [12] it was 0.629 (inactive); in experiment [13], 0.266 (inactive); in [14], 1.12 (inactive); in experiment [16] it was 0.567 (inactive).
For `COC(=O)[C@H]1[C@@H]2COc3ccccc3[C@H]2N[C@H]1C(=O)OC`, the composite z-score in experiment [1] is -0.241; in experiment [2], -0.0479; in experiment [3], -0.139; in [4] it was 0.255; in experiment [5], 0.419; in experiment [6], 0.281. The composite z-score in [7] was 0.428; in experiment [9] it was 0.168; in experiment [10] it was -0.189; in experiment [11], 0.213; in [15], 0.584; in experiment [17], 0.0111. In addition, the figures for the composite z-score in experiment [18], in [19] and in experiment [20] were 0.208, 0.422 and -0.152, respectively. For the same molecule, the z-score was 0.44 (inactive) in [8]; -0.501 (inactive) in experiment [12]; -8.98 (active) in experiment [13]; 0.265 (inactive) in experiment [14]; 0.694 (inactive) in [16].
Consider `CN1C(=O)C2C=CC(C(O)C3CC=CCC3)N(Nc3ccccc3)C2C1=O` (stereo not given), for which the composite z-score in experiment [1] amounted to 0.0125; in experiment [2] it was 1.54; in experiment [3] it was 0.0631; in experiment [4], 0.752; in experiment [5], 1.62; in experiment [6] it was 1.85. The composite z-score in experiment [7] is 1.29; in [9], 0.733; in experiment [10], 0.382; in experiment [11], 1.47; in experiment [15], 3.32; in experiment [17] it was 0.344. Further, the composite z-score in [18] came out at 0.584; in [19], 1.06; in experiment [20] it was 0.112. In addition, the z-score in experiment [8] is 0.294 (inactive); in [12], 0.373 (inactive); in experiment [13], 0.772 (inactive); in experiment [14] it was 0.726 (inactive); in experiment [16] it was -0.623 (inactive).
For `Cc1ccc(N2C(=O)c3ccccc3[C@](C)(C(=O)O)[C@@H]2c2ccc(CO)cc2)nc1`, the composite z-score in experiment [1] was 1.5; in experiment [2] it was -0.461; in [3], -0.224; in experiment [4], -1.1; in experiment [5], -1.52; in [6] it was 1.91. The composite z-score in experiment [7] was -0.402; in experiment [9] it was -0.663; in experiment [10] it was -0.181; in [11], -1.11; in [15], -1.18; in experiment [17], -0.15. Further, the composite z-score in experiment [18] is -2.06; in experiment [19], -1.17; in experiment [20] it was -0.427. The z-score in experiment [8] is 0.744 (inactive); in experiment [12] it was 0.508 (inactive); in experiment [13], -0.633 (inactive); in experiment [14], 0.653 (inactive); in experiment [16] it was 1.62 (inactive).
With `COC(=O)C1=CC(c2ccc(CO)cc2)=CC(C2CC2)N(Cc2sc3ccccc3c2Cl)C=C1C(=O)OC` (stereo not given), the composite z-score in experiment [1] was 0.541; in [2], 1.99; in [3], 0.0083; in experiment [4], 0.88; in experiment [5], 1.26; in experiment [6], 1.68. In addition, the composite z-score is 1.33 in experiment [7]; 1.32 in experiment [9]; 0.065 in experiment [10]; 1.55 in [11]; 3.07 in experiment [15]; 0.214 in experiment [17]. In addition, the composite z-score stood at 0.331 in [18], 1.1 in experiment [19] and 0.157 in [20]. The z-score in experiment [8] was -2.15 (inactive); in experiment [12] it was -2.21 (inactive); in [13] it was -5.52 (inactive); in experiment [14], -1.12 (inactive); in experiment [16], -2.06 (inactive).
As to `C=CCC(OC(C)=O)[C@@H]1[C@@H](N(Cc2cccc3ccccc23)C(=O)c2ccc(C)cc2)c2cc(OCCCO)ccc2N1C(=O)c1ccc(-c2ccccc2)cc1` (stereo not given in full), the composite z-score in experiment [1] was 0.115; in experiment [2], 0.529; in experiment [3], -0.0753; in experiment [4], 0.255; in experiment [5], -0.169; in [6], 0.0808. Also, the composite z-score in experiment [7] is -0.173; in experiment [9], 0.159; in [10] it was -0.335; in [11], 0.578; in experiment [15] it was 0.298; in [17], -0.11. Also, the composite z-score was 0.314 in experiment [18], 0.387 in [19] and -0.0967 in experiment [20]. For the same molecule, the z-score in experiment [8] was -2.1 (inactive); in experiment [12], -2.24 (inactive); in experiment [13], 0.167 (inactive); in experiment [14] it was -0.347 (inactive); in [16], 1.29 (inactive).
